LGR2 inh: blocks bursicon-induced cAMP signaling via Drosophila LGR2 | actives 0.35% (n = 380,000) | inhibition, % at 9.99 µM | AID 720647 | HEK293 LGR2, CRE-luciferase, bursicon-stimulated, 4 h;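 active means drop in luminescence signal, shown as inhibition above about 50% in the replicate tests, limit read from the data, passing the limit was not always enough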;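 further: agonist challenge used bursicon conditioned medium at about half maximal strength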
PAX8 reporter: inhibitors of PAX8 transcriptional activity in RMG-I cells; RMG-I TPO-luciferase reporter, SteadyGlo, 24 h; actives 1.2% (n = 360,000); inhibition, % at 12.6 µM;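 active means mean replicate inhibition at least 60% with every replicate also reaching 60%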;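 further: luciferase light reporting Pax8 driven TPO promoter activity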
LMP1 NFkB inh: Epstein-Barr LMP1 NF-kappaB reporter inhibition; LMP1-induced NF-kappaB luciferase reporter cells, luminescence; inhibition, % at 12.5 µM; actives 0.69% (n = 350,000); AID 504558; in the data active means inhibition above about 41%
TROY signal inh: inhibitors of TROY-dependent NF-kB signaling | Q293 LMP1-TROYcd NF-kB luciferase reporter, 4 h | inhibition, % at 10 µM | actives 0.98% (n = 360,000);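 active means compounds whose plate-normalised and pattern-corrected inhibition of the luciferase reporter signal at the single screening dose is 50% or more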
EWS-Fli block: blocks EWS/Fli oncoprotein-driven transcription | inhibition, % at 12.6 µM | A673 NR0B1-luciferase reporter, viability-normalised | actives 0.67% (n = 350,000) | AID 651661;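 active means mean inhibition of at least 50% after viability correction, with every replicate also passing that limit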;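 further: firefly luciferase signal divided by Alamar Blue viability fluorescence both relative to DMSO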
TWEAK-Fn14 inh: inhibitors of TWEAK-Fn14 interaction signaling; inhibition, % at 10 µM; actives 2% (n = 360,000); TWEAK-stimulated Fn14 reporter cells, luciferase luminescence, 8 h; in the data active means inhibition above about 50%
Numbers stand for hits. A selection: hits, their analogues and other compounds. The true share with any hit is near 3.2%.

Results for O=C(Nc1ccc(F)cc1F)c1ccc2c(c1)OCCO2 ?
LGR2 inh: inactive; PAX8 reporter: inactive; LMP1 NFkB inh: inactive; TROY signal inh: inactive; EWS-Fli block: inactive; TWEAK-Fn14 inh: inactive

How did CCS(=O)(=O)Nc1ccc(-c2nc3cccnc3s2)cc1 do in these assays?
LGR2 inh: inactive; PAX8 reporter: inactive; LMP1 NFkB inh: inactive; TROY signal inh: inactive; EWS-Fli block: inactive; TWEAK-Fn14 inh: 69

What do the screens show for `O=C1c2ccc(Cl)cc2S(=O)(=O)c2cccc(C(=O)N3CCN(c4ncc(Br)cn4)CC3)c21`?
LGR2 inh: inactive; PAX8 reporter: inactive; LMP1 NFkB inh: inactive; TROY signal inh: inactive; EWS-Fli block: inactive; TWEAK-Fn14 inh: inactive

What do the screens show for `C[C@@H]1CN([C@H](C)CO)C(=O)c2cc(C3=CCCC3)cnc2O[C@@H]1CN(C)C(=O)NC1CCCC1`?
LGR2 inh: inactive; EWS-Fli block: inactive

How did O=C(C[C@@H]1CC[C@@H](NC(=O)c2cccc(F)c2)[C@@H](CO)O1)Nc1nccs1 do in these assays?
LGR2 inh: inactive; PAX8 reporter: inactive; EWS-Fli block: inactive

Results for Cc1cc(Sc2nnc(N)s2)c2ccccc2n1 ?
LGR2 inh: 57.6; PAX8 reporter: 89.5; LMP1 NFkB inh: 70.8; TROY signal inh: inactive; EWS-Fli block: inactive; TWEAK-Fn14 inh: 89.7

What do the screens show for `Cc1cccc(CS(=O)(=O)c2ncc(Cl)c(C(=O)NCc3ccccc3)n2)c1`?
LGR2 inh: inactive; PAX8 reporter: inactive; LMP1 NFkB inh: inactive; TROY signal inh: 63; TWEAK-Fn14 inh: 97

How did O=C(O)c1ccc(-n2cc(-c3cc4ccccc4oc3=O)[nH]c2=S)cc1 do in these assays?
LGR2 inh: inactive; PAX8 reporter: inactive; LMP1 NFkB inh: inactive; TROY signal inh: 72.4; EWS-Fli block: inactive; TWEAK-Fn14 inh: 73.1

How did O=C(C[C@@H]1CC[C@@H](NC(=O)C2CC2)[C@H](CO)O1)NC1CCC1 do in these assays?
LGR2 inh: inactive; PAX8 reporter: inactive; EWS-Fli block: inactive

How did COc1ccc(S(=O)(=O)Nc2cccc3c2O[C@H](CN(C)S(=O)(=O)c2ccc(C)cc2)[C@@H](C)CN([C@@H](C)CO)C3=O)cc1 do in these assays?
LGR2 inh: inactive; PAX8 reporter: inactive; EWS-Fli block: inactive

What do the screens show for `O=C(O)/C=C/C(=O)Nc1ccccc1C(=O)OCC(=O)c1ccc2c(c1)OCCO2`?
LGR2 inh: inactive; PAX8 reporter: inactive; LMP1 NFkB inh: inactive; TROY signal inh: 52.8; EWS-Fli block: inactive; TWEAK-Fn14 inh: inactive

What do the screens show for `C[C@@H]1CCCCO[C@@H](CN(C)S(=O)(=O)c2cccs2)[C@@H](C)CN([C@H](C)CO)C(=O)c2cc(NS(=O)(=O)c3ccc(Cl)cc3)ccc2O1`?
LGR2 inh: inactive; PAX8 reporter: inactive; EWS-Fli block: inactive

What do the screens show for `C/C=C/c1ccc([C@H]2[C@@H](CO)N3C(=O)CN(S(=O)(=O)c4cccc(F)c4)C[C@H]23)cc1`?
LGR2 inh: inactive; EWS-Fli block: inactive

What do the screens show for `Cc1ccccc1-c1nc2sc3c(c2c(=O)o1)CCC3`?
LMP1 NFkB inh: inactive; TWEAK-Fn14 inh: inactive

Results for Cc1noc(C)c1S(=O)(=O)Nc1ccc2c(c1)CC(=O)N([C@@H](C)CO)C[C@@H](C)[C@H](CN(C)C(=O)Nc1ccc(F)cc1)O2 ?
LGR2 inh: inactive; PAX8 reporter: inactive; EWS-Fli block: inactive

What do the screens show for `CC(C)(C)OC(=O)NCc1ccc(NC(=O)c2nc[nH]c2C(=O)NCCCNC(=O)c2[nH]cnc2C(=O)Nc2ccc(CNC(=O)OC(C)(C)C)cc2)cc1`?
LMP1 NFkB inh: inactive; TROY signal inh: inactive; TWEAK-Fn14 inh: 73.4

Results for Cn1c(=O)c([N+](=O)[O-])c(Cl)c2ccccc21 ?
LGR2 inh: inactive; PAX8 reporter: 101; LMP1 NFkB inh: inactive; TROY signal inh: inactive; EWS-Fli block: 61; TWEAK-Fn14 inh: inactive

Results for CCCCN(CCCC)c1ncnc2nc[nH]c12 ?
LGR2 inh: inactive; PAX8 reporter: inactive; LMP1 NFkB inh: inactive; TROY signal inh: inactive; EWS-Fli block: inactive; TWEAK-Fn14 inh: 59

What do the screens show for `Cc1ccc(NC(=O)Nc2nnc(-c3ccccc3)o2)cc1`?
LGR2 inh: inactive; PAX8 reporter: inactive; LMP1 NFkB inh: inactive; TROY signal inh: inactive; EWS-Fli block: inactive; TWEAK-Fn14 inh: inactive

Results for COCC(=O)Nc1ccc2c(c1)C(=O)N(C)C[C@@H](OC)[C@H](C)CN(C(=O)C1CCCC1)[C@H](C)CO2 ?
LGR2 inh: inactive; EWS-Fli block: inactive

How did COc1ccc(-c2noc(CCC(=O)O)n2)cc1 do in these assays?
LGR2 inh: inactive; PAX8 reporter: inactive; LMP1 NFkB inh: inactive; TROY signal inh: inactive; TWEAK-Fn14 inh: inactive

How did O=C1NC2(CCC3(CC2)OCCO3)NN1c1ccccc1 do in these assays?
LGR2 inh: inactive; PAX8 reporter: inactive; LMP1 NFkB inh: inactive; TROY signal inh: inactive; EWS-Fli block: inactive; TWEAK-Fn14 inh: inactive

How did Cc1ccc(N=Nc2ccc(O)c3ncccc23)cc1 do in these assays?
PAX8 reporter: inactive; LMP1 NFkB inh: inactive; TROY signal inh: inactive; EWS-Fli block: inactive; TWEAK-Fn14 inh: inactive

What do the screens show for `C[C@H]1CN([C@@H](C)CO)S(=O)(=O)c2ccc(/C=C/c3ccccc3)cc2O[C@H]1CN(C)C(=O)c1ccncc1`?
LGR2 inh: inactive; EWS-Fli block: inactive

Results for COc1ccc(-c2c[n+](CC(=O)N3c4ccccc4Sc4ccccc43)c3n2CCC3)cc1 ?
LGR2 inh: inactive; PAX8 reporter: 76; LMP1 NFkB inh: inactive; TROY signal inh: inactive; EWS-Fli block: inactive; TWEAK-Fn14 inh: inactive

Results for COCCCNS(=O)(=O)c1ccc2[nH]c3c(c2c1)CCCCC3 ?
LGR2 inh: inactive; PAX8 reporter: inactive; LMP1 NFkB inh: inactive; TROY signal inh: inactive; EWS-Fli block: inactive; TWEAK-Fn14 inh: 84

How did Cc1ccc(S(=O)(=O)Nc2ccc3c(c2)C(=O)N([C@H](C)CO)C[C@H](C)[C@H](CN(C)S(=O)(=O)c2cn(C)cn2)O3)cc1 do in these assays?
LGR2 inh: inactive; PAX8 reporter: inactive; EWS-Fli block: inactive

Results for Cc1ccc(-c2csc(N/N=C/c3ccco3)n2)cc1 ?
LGR2 inh: inactive; LMP1 NFkB inh: inactive; TROY signal inh: inactive; TWEAK-Fn14 inh: inactive

Results for Cc1ccc(S(=O)(=O)Nc2ccc3c(c2)CC(=O)N([C@H](C)CO)C[C@H](C)[C@@H](CN(C)Cc2ccc(C(F)(F)F)cc2)O3)cc1 ?
LGR2 inh: inactive; PAX8 reporter: inactive; EWS-Fli block: inactive

Assay outcomes from PubChem BioAssay.
